This is a sample that favours compounds with a hit; in the whole collection about 1.4% have one here.
IL2 activator – activates IL-2 in a cell-based reporter assay | actives 0.065% (n = 360,000) | IL-2 activation reporter assay, cell-based qHTS; stimulated with anti-CD3/CD4/CD28 beads; in transgenic mouse T cells | activation, % (series mostly up to about 46 µM) | AID 652025; in the data active = activation above about 50%; inconclusive = mostly about 30% to 49%; note: 0% is about no effect
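First, unstimulated transgenic mouse T cells were exposed to compound for 60 min. Next, anti-CD3/anti-CD4-coated beads with anti-CD28 were added. Finally, after 18 h at 37 degrees C, EGFP and DsRed were imaged.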
BRCA1 expr up – increases BRCA1 expression. MCF7-BRCA1-FFLuc reporter, luminescence, 48 h; response scale: scaled: vehicle 0%, 10 µM genistein 100%. Potency, µM (titrated, usually from 46.1 µM), for the others: at the top dose activation, most hits filed as activators. actives 1.1% (n = 380,000); note: potency is the fitted concentration of half-maximal effect; nearly all actives have a fitted effect of over 80% in size
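Luminescence from a BRCA1-driven firefly luciferase in MCF7 cells was read after 48 h compound exposure at 37 C. Data normalized against DMSO and a 10microM genistein activation control, then curve-fitted across the titration.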
N370S GC – inhibitors or activators of N370S glucocerebrosidase for Gaucher disease; P04062; N370S GC spleen homogenate, 4MU-glucoside fluorescence; Potency, µM (top dose mostly 59.4 µM), for the others: at the top dose activity change, negative = inhibition, actives largely listed as inhibitors; actives 0.092% (n = 330,000);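 note: potency is the fitted concentration of half-maximal effect; 0% = full enzyme activity and -100% = no enzyme basal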
BCR signal inh – inhibitors of chronic active B-cell receptor signaling; actives 0.05% (n = 340,000); ABC-DLBCL IkBa-CBG/CBR reporter, luminescence ratio, 4 h; AID 493014; Potency, µM (series often up to 46.1 µM), without a hit: at the top dose activity change, negative = inhibition, hits mostly inhibitors; active = well fitted inhibition curve with a large enough effect in the signal ratio, with a control signal flat, not every such curve was filed as active; inconclusive = small, poorly fitted or top-dose-only effect, or effect the other way, or a change in a side signal; the % refers to the signal ratio;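 note: potency is the fitted concentration of half-maximal effect; plate controls were basal doxycycline-induced cells for no effect and cells given 10 µM MG132 for full effect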
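Cell line TMD8 (human ABC DLBCL), stably expressing tet-inducible CBG68-IkBa fusion and CBR; IMDM/0.5% FBS; cpd up to 46 uM; dox induction, 4 h, 37C/5% CO2; dual luminescence; green/red ratio; MG132 control.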
Nrf2 ARE act – activators of Nrf2 (ARE) signaling; AREc32 ARE-luciferase reporter (MCF7-derived line), luminescence, 24 h; actives 0.31% (n = 410,000); Potency, µM (series often up to 46.1 µM), without a hit: at the highest dose activation, hits mostly activators; note: potency is the fitted concentration of half-maximal effect; % of control where 0% means no effect; nearly all actives have a fitted effect of over 65% in size
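AREc32_Fluc, 1000 cells/well, OPTI-MEM + 5% FBS, o/n 37 deg C 5% CO2; 23 nL cpd by pin tool, 24 hr; Steady-Glo 30 min RT, luminescence.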
Integrin act MD – activates integrin-mediated alleviation for muscular dystrophy. Potency, µM (highest dose often 38.3 µM), for inactives: top-dose activation, hits mostly activators. actives 0.064% (n = 350,000). alpha7betagal myoblasts, beta-gal FDG fluorescence, 48 h. AID 624291;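 note: potency is the fitted concentration of half-maximal effect; 100% = response of the positive control SU9516; nearly all actives have a fitted effect of over 60% in size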
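alpha7betagal+/- myoblasts (passage 13, 250/well) treated 48 h at 37C with compounds at 1:260 dilution of DMSO stock. Lysed, then beta-galactosidase activity read as FDG fluorescence (ex 480/em 540) after 30 min, with pre-read for autofluorescence.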
The depositor's hits bear a star; [ ] = another dose, or the depositor's remark. Unless noted, calls come from the whole dose curve; as a rule, active = well fitted curve in the direction sought with a large enough effect; inconclusive = small, poorly fitted or top-dose-only effect, or another doubt; inactive = no such curve, though single readings can be large; an effect the other way counts as inactive or inconclusive.

COc1cc(/C=N/n2cnnc2)ccc1OS(=O)(=O)c1ccccc1[N+](=O)[O-] was read as IL2 activator 0, BRCA1 expr up 39%, N370S GC 0%, BCR signal inh -5%, Nrf2 ARE act 13µM* and Integrin act MD -37%.
`CCNC(=O)C1CCCN(C(=O)c2ccc3c(c2)OCO3)CC1` (centres undefined) gave IL2 activator 0, BRCA1 expr up 0% and Nrf2 ARE act -1%[9.22 µM].
For O=C(Nc1ccc2nc(-c3ccc(Br)o3)[nH]c2c1)c1ccco1 the results were IL2 activator -2, BRCA1 expr up 6.3µM*, N370S GC 4%, BCR signal inh inconclusive, Nrf2 ARE act 6% and Integrin act MD -3%.
O=c1c(-c2ccc(O)cc2)coc2cc(O[C@@H]3O[C@H](CO)[C@H](O)[C@H](O)[C@H]3O)ccc12 was read as N370S GC -1%.
Screening CN(C)c1ccc(/C=N\Nc2ccccn2)cc1 returned IL2 activator 1, BRCA1 expr up inconclusive, N370S GC -1%, BCR signal inh inconclusive, Nrf2 ARE act -1% and Integrin act MD -24%.
For CCc1nc2c(OCC(=O)C(C)(C)C)cccn2c1N(C=O)CC(=O)N(C)C the results were IL2 activator 0, BRCA1 expr up -5% and Nrf2 ARE act -1%.
`CCOC(=O)c1cccc(C2=CC(=O)C[C@H](c3ccc(OC)cc3)C2)c1` gave IL2 activator 1, BRCA1 expr up 11µM*, BCR signal inh -8%, Nrf2 ARE act 4% and Integrin act MD -10%.
For COc1ccc(OCc2nc(N)nc(Nc3ccc(C)cc3)n2)cc1 the results were IL2 activator 0, BRCA1 expr up 16µM*, N370S GC 6%, BCR signal inh -8%, Nrf2 ARE act 4% and Integrin act MD -15%.
`CCOC(=O)c1ccc(Nc2cc(C)nc(-c3ccccc3)n2)cc1` gave IL2 activator 4, BRCA1 expr up -57%, N370S GC 1.4µM*, BCR signal inh inconclusive, Nrf2 ARE act -1% and Integrin act MD -11%.
COc1cccc2cc(C(=O)c3ccccc3)oc12 was read as IL2 activator 0, BRCA1 expr up 45%, N370S GC 13%, BCR signal inh inconclusive, Nrf2 ARE act 4% and Integrin act MD 10%.
`O=C(/C=C/c1ccc(F)cc1)NC(=S)Nc1ccccc1O` gave IL2 activator 1, BRCA1 expr up 13µM*, N370S GC 6%, BCR signal inh inconclusive, Nrf2 ARE act 15% and Integrin act MD -26%.
`CCOC(=O)c1ccc(NCCOC)c([N+](=O)[O-])c1` gave IL2 activator 1, BRCA1 expr up 13µM*, N370S GC 1%, BCR signal inh inconclusive, Nrf2 ARE act 4% and Integrin act MD -27%.
Screening CCN(CC)S(=O)(=O)c1ccc2nc(NC(=O)c3ccc(Br)o3)sc2c1 returned Nrf2 ARE act 0%.
`O=C(Nc1ccnc(=O)[nH]1)c1sc2ccccc2c1Cl` gave IL2 activator -2, BRCA1 expr up 5.6µM*, N370S GC -8%, BCR signal inh inconclusive, Nrf2 ARE act 0% and Integrin act MD inconclusive.
For O=C(Nc1ccccn1)c1ccc2c(c1)OCCO2 the results were IL2 activator 0, BRCA1 expr up -19%, N370S GC -15%, BCR signal inh inconclusive, Nrf2 ARE act 17% and Integrin act MD 5%.
`CCCCOC(=O)c1ccc(NC(C)=O)cc1` gave IL2 activator -2, BRCA1 expr up 48%, N370S GC 9%, BCR signal inh inconclusive, Nrf2 ARE act 3% and Integrin act MD -1%.
COc1ccc(C(=O)NC(C)c2ccccc2)cc1Br (centres undefined) was read as IL2 activator -1, BRCA1 expr up -24%, N370S GC 12%, BCR signal inh -1%, Nrf2 ARE act 0% and Integrin act MD inconclusive.
CN(C)CCNc1ncnc2sc(-c3ccccc3)cc12 was read as IL2 activator -5, BRCA1 expr up -40%, N370S GC -20%, BCR signal inh inconclusive, Nrf2 ARE act 8% and Integrin act MD 10µM*.
`CCC(=O)Nc1ccc(C2C(=O)c3ccccc3C2=O)cc1` gave IL2 activator 0, BRCA1 expr up 67%, N370S GC -9%, BCR signal inh -4%, Nrf2 ARE act 1% and Integrin act MD 5%.
`O=C(N/N=C/C(Br)=C\c1ccccc1)c1ccco1` gave IL2 activator -3, BRCA1 expr up 68%, N370S GC -15%, BCR signal inh inconclusive, Nrf2 ARE act inconclusive and Integrin act MD -59%.
Screening Cc1cc(NC(=O)Nc2ccc3c(ccn3C)c2)sn1 returned IL2 activator 0, BRCA1 expr up 10µM*, N370S GC -1% and Nrf2 ARE act 4%.
CC(C)c1cc(C(=O)NC2CCCCC2)no1 was read as IL2 activator 1, BRCA1 expr up 8.9µM*, N370S GC 3%, BCR signal inh inconclusive, Nrf2 ARE act 0% and Integrin act MD -13%.
For C/C(=N\Nc1nc(C)cc(-c2ccccc2)n1)c1ccc(F)cc1 the results were IL2 activator 1, BRCA1 expr up -3%, N370S GC -1%, BCR signal inh 13%, Nrf2 ARE act -1% and Integrin act MD 18%.
Screening CN(C)C(=S)SCC(=O)Nc1ccc(Cl)cc1Cl returned IL2 activator 1, BRCA1 expr up 10µM*, N370S GC inconclusive, BCR signal inh 2%, Nrf2 ARE act 3% and Integrin act MD 8%.
O=C(CSc1nccn1-c1ccccc1)Nc1nc2ccccc2s1 was read as BRCA1 expr up 11µM* and Nrf2 ARE act 8%.
`CC1CC2(CC(CN(C3CCCCC3)C3CCCCC3)OC2=O)C(=O)O1` (centres undefined) gave IL2 activator 1, BRCA1 expr up 20% and Nrf2 ARE act 0%.
For CC[C@@H](C)[C@H](N)C(=O)NC[C@H]1O[C@@H](n2cnc3c(N)ncnc32)[C@H](O)[C@@H]1O the results were IL2 activator 0, BRCA1 expr up 5%, BCR signal inh inconclusive, Nrf2 ARE act 0% and Integrin act MD 13%.
CCOC(=O)C1CCN(CCC(=O)Nc2ccccc2OC)CC1 was read as Nrf2 ARE act 0%.
`Cc1nc(C#N)c(N/N=C/c2cccc(Cl)c2)o1` gave IL2 activator -3, BRCA1 expr up 22µM*, N370S GC 7%, BCR signal inh inconclusive, Nrf2 ARE act 7% and Integrin act MD 3%.

Screening results (PubChem)
